Test results taken from PubChem BioAssay (NCATS).
Some of the results follow. Inconclusive results are not listed. Unmarked numbers belong to inactive results. The source made the active and inactive calls. How the source made its calls: active means clear falling dose curves in both reporters; inconclusive means both reporters move, but less clearly or upward; inactive means either reporter flat; the % is the FLuc reporter signal.
Potency means the concentration at half of the fitted maximal effect.

Experiment: Cell-based coincidence reporter assay to measure PMP22 gene transcription in S16 Pmp22-F2sN cells - Confirmatory screen (AID 1508646)
Conditions: S16 Schwann cells Pmp22-F2sN, dual luciferase, 24 h; series mostly up to 57.5 µM; activity change, negative = inhibition: at the top concentration
From the text: Assay Provider: Jim Inglese Ph.D. National Center for Advancing Translational Science, National Institutes of Health, Rockville, MD CMT is a heterogeneous group of neurological disorders that affect approximately 1 in 2,500 people. In particular, the most common form of CMT, CMT1A is genetically linked to the duplication of the PMP22 gene which leads to Schwann cell overexpression, thus manifesting itself as a typical case of dose-sensitive diseases. To identify small molecule compounds that can mediate the expression of PMP22 we developed a phenotypic assay screening strategy by utilizing genome editing techniques to construct Schwann cell lines containing novel reporter technology to monitor the transcriptional or translational regulation of PMP22. For high sensitivity we use a bioluminescent reporter system embedded in the 3' UTR of the PMP22 gene (S16(c9) Pmp22-F2sN) to identify compounds that inhibit gene expression. […] We can further discriminate the effect of all transcriptionally active molecules on PMP22 translation or stability with an assay that incorporates a short NLuc peptide (HiBiT) at the C-terminus of expressed PMP22 (S16(f8) PMP22-HiBiT) allowing alpha complementation and luminescence detection of membrane-associated PMP22 protein. These assays were screened against the NCATS Sytravon Library Collection. Miniaturization of these assays to 1536-well plate format for quantitative high throughput screening (qHTS) yielded rich data sets immediately from the qHTS assay (S16(c9) Pmp22-F2sN), when compared with data from a cell viability assay (Cell TiterGlo) to identify compounds that decreased the output signals through cellular toxicity to streamline the selection process of actives for subsequent characterization using the HiBiT assay (S16(f8) PMP22-HiBiT).
Cell-based coincidence reporter assay to measure PMP22 gene transcription in S16 Pmp22-F2sN cells PROTOCOL TABLE (format as described by Inglese J, Shamu CE and Guy RK. 2007) SEQUENCE No. (e.g., 1, 2, 3, etc.); PARAMETER (e.g., Cells, Incubation, Reagent, etc.); VALUE and DESCRIPTION. 1. Cells. Add 500-1,000 cells in 4 uL in growth media (DMEM High Glucose, No Phenol Red media + 10% heat-inactivated FBS + 1% Pen/Strep supplemented media) per well into Greiner 1536-well white/solid bottom high base, TC-treated plates. 2. Compounds. Library compounds and controls added at 23nL per well, transferred by Pin Tool. 3. Incubation. Incubate plates at 37C, 5% CO2, 95% RH for 24 h. 4. Reagent. Add 3.5uL Nano-Glo Dual-Luciferase Reporter Assay System reagent 1: Lysis and FLuc reagent per well of Greiner 1536-well plates. 5. Incubation. Incubate plates at room temperature for 10 min., protect from light. 6. Detector. FLuc luminescence measured using CCD-based camera (Viewlux). 7. Reagent. Add 3.5uL Nano-Glo Dual-Luciferase Reporter Assay System reagent 2: Stop&Glo reagent per well of Greiner 1536-well plates. 8. Incubation. Incubate plates at room temperature for 10 min., protect from light. 9. Detector. NLuc luminescence measured using CCD-based camera (Viewlux). NOTES (numbers refer to Sequence numbers above; values are from representative experiments) 6. Luminescence Read #1 (FLuc): Clear filter; Exposure = 10 sec, Gain = High, Speed = Slow, Binning = 2X 9. Luminescence Read #2 (NLuc): Clear filter; Exposure = 1 sec, Gain = High, Speed = Slow, Binning = 2X REFERENCES: 1. Inglese J, Shamu CE and Guy RK, Reporting data from high throughput screening of small molecule libraries, Nature Chemical Biology, 2007, 3(8): 438-441. doi.org/10.1038/nchembio0807-438 2. Yasgar A, Shinn P, Jadhav A, Auld DS, Michael S, Zheng W, Austin CP, Inglese J and Simeonov A, Compound Management for Quantitative High-Throughput Screening. J. Assoc. Lab. Auto., 2008, 13: 79-89. doi: 10.1016/j.jala.2007.12.004
With `Cc1ccccc1CNC(=O)CSc1nnc(C)c2c(C)n(-c3ccccc3)nc12` the Potency was 16.3 µM (active).
In the case of `CCCS(=O)(=O)c1ncc(Cl)c(C(=O)Nc2scc(-c3ccccc3)c2C(=O)OCC)n1`, the Potency was 10.4 µM (active).
With `COc1cccc(NC(=O)CSC2=Nc3ccccc3C3=NC(CC(=O)NC4CCCCC4)C(=O)N23)c1` (stereo unspecified) the “activity change, negative = inhibition” value was 13.4%.
In the case of `CCCCOc1ccc(CN2C(=O)C(=O)c3cc(Br)cc(C)c32)cc1OC`, the Potency was 10.9 µM (active).
In the case of `Cc1cc(F)ccc1NS(=O)(=O)c1ccc(-n2cccn2)cc1`, the “activity change, negative = inhibition” value was -24.1%.
For `CCOc1ccc(NC(=O)c2c(NC(=O)Cc3ccccc3)sc3c2CCC(C)C3)cc1` (stereo unspecified), the Potency was 16.5 µM (active).
For `Cc1ccc(CCNC(=O)C2CCN(c3nnc(-n4cccc4CNc4ccc(C)cc4)s3)CC2)cc1`, the Potency was 15.1 µM (active).
In the case of `O=C(c1ccc2c(c1)N(Cc1ccc(F)cc1)C(=O)c1ccccc1S2(=O)=O)N1CCN(c2ccccn2)CC1`, the “activity change, negative = inhibition” value was -19.8%.
In the case of `O=C(CCS(=O)(=O)c1ccccc1)N(Cc1cccnc1)c1nc2c(F)cccc2s1`, the Potency was 12.3 µM (active).
In the case of `Cc1cc(OCC(=O)NCC2(N(C)C)CCCCC2)cc(C)c1Cl`, the “activity change, negative = inhibition” value was 0%.
For `Cc1ccc(NC(=O)c2nc(S(=O)(=O)Cc3cccc(C)c3)ncc2Cl)cc1`, the Potency was 13.1 µM (active).
In the case of `COc1ccccc1Nc1c2c(nc3ccc(NC(=O)/C=C/c4cc(OC)c(OC)c(OC)c4)cc13)CCCC2`, the Potency was 12.2 µM (active).
For `CCc1ccc(NC(=O)CN2CCSc3ccc(S(=O)(=O)N4CCCC4)cc32)cc1`, the “activity change, negative = inhibition” value was -36.8%.
With `CCOC(=O)C1CCN(C(=O)CSc2c3c(nc4ccc(Cl)cc24)CCCC3)CC1` the Potency was 17.3 µM (active).
For `COc1ccccc1-c1cc(C(F)(F)F)nc(S(=O)(=O)CCCC(=O)Nc2ccc(F)cc2F)n1`, the Potency was 15.3 µM (active).
In the case of `Cc1sc(C2C(C#N)=C(N)N(c3cccc(Cl)c3)C3=C2C(=O)CCC3)cc1CN1CCOCC1` (stereo unspecified), the “activity change, negative = inhibition” value was -27.6%.
